Structures are written as SMILES. Where “and” joins values, the source holds several entries; their conditions need not be identical. Equal entries are not always repeated. Inconclusive results are not listed. A structure can be active in one record and inactive in another. Values without a mark were called inactive. Calls of active or inactive are those of the source. The call rests on the fitted dose curve; in most records, active means well fitted curve in the direction sought with a large enough effect; inconclusive means small, poorly fitted or top-dose-only effect, or another doubt; inactive means no such curve, though single readings can be large; an effect the other way counts as inactive or inconclusive.

One assay deals with HeLa. Put plainly: Primary qHTS to identify gynecologic anti-cancer compounds using libraries of approved drugs and bioactive compounds (AID 1345084). Further: nearly all actives have a fitted effect of over 55% in size. Conditions: Gynecologic cancer cell panel viability, ATPlite luminescence, 48 h; series mostly up to 57.5 µM. In outline: (§1)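 Cytotoxicity screen measuring ATP content by luciferase luminescence. Each compound is applied at five concentrations for 48 h at 37 C with 5% CO2.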
In general terms: Quantitative high-throughput screening tests each substance at several concentrations.

Another assay concerns Hek293T. The description is as above. Conditions: Gynecologic cancer cell panel viability, ATPlite luminescence, 48 h, control line for the selectivity index; series mostly up to 57.5 µM. In outline:
as §1

For a further assay, the system named is JEG-3. The assay is described as above. Conditions: Gynecologic cancer cell panel viability, ATPlite luminescence, 48 h; series mostly up to 57.5 µM. In outline:
as §1
(In general: ATP-based viability assays read luminescence as a measure of living cells.)

The next assay relates to OV90. Described as above. Conditions: Gynecologic cancer cell panel viability, ATPlite luminescence, 48 h; series mostly up to 57.5 µM. An outline of the steps:
as §1

Another assay deals with PA-1. The assay is described as above. Conditions: Gynecologic cancer cell panel viability, ATPlite luminescence, 48 h; series mostly up to 57.5 µM. An outline of the steps: as §1
A further assay relates to SKOV3. The assay is described as above. As to conditions: Gynecologic cancer cell panel viability, ATPlite luminescence, 48 h; series mostly up to 57.5 µM. In outline:
as §1

A further assay deals with Tov-21-G. The description is as above. As to conditions: Gynecologic cancer cell panel viability, ATPlite luminescence, 48 h; series mostly up to 57.5 µM. In outline:
as §1

The next assay deals with Tov112D. The description is as above. As to conditions: Gynecologic cancer cell panel viability, ATPlite luminescence, 48 h; series mostly up to 57.5 µM. An outline of the steps: as §1
Assay [1] can be described thus: Drug repurposing screens with cells derived from glioblastoma tumor samples (AID 1345199). Further: nearly all actives have a fitted effect of over 40% in size. Conditions: GBM patient neurospheres viability, ATP luminescence, 48 h. An outline of the steps: (§2)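 Primary testing used CD133+ neurospheres from four GBM patients, seven concentrations, 48 h exposure and ATP-based viability; confirmation added three slower-growing patient lines.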

The test system of a further assay is astro. The assay is described as above. As to conditions: viability, ATP luminescence, 48 h; series mostly up to 45.9 µM. An outline of the steps: as §2
[2] abbreviates: at 91.6 µM (top of the series), tumour line B.
[3] abbreviates: at 91.6 µM (top of the series), tumour line D.
Where [4] appears, read: at 108 µM (top of the series), tumour line B.
The mark [5] stands for this setting: at 108 µM (top of the series), tumour line D.
The mark [6] stands for this setting: at 45.9 µM (top of the series), tumour line B.
Setting [7] is: at 45.9 µM (top of the series), tumour line D.
Where [8] appears, read: at 46 µM (top of the series), tumour line A.
On the % scale 0 is the no-effect control and ±100 the full control effect; potency means the concentration at half of the fitted maximal effect.

With `COc1ccc2c3c1O[C@H]1[C@H](O)CC[C@H]4[C@@H](C2)N(C)CC[C@@]341`, the Potency entry with HeLa, with OV90, with PA-1, in the assay on Tov-21-G, with Tov112D and in the assay with astro was “inactive” throughout. The outcome in the assay with Hek293T, with JEG-3 and in the assay on SKOV3 was inactive. Moreover, the activity, negative = cell killing is -15.1% in assay [1] (setting [2]) and -10.3% in assay [1] (setting [3]).

As for `CCN(CC)CCc1c[nH]c2ccccc12`, the Potency entry with HeLa, in the assay with PA-1, in the assay on Tov-21-G, with Tov112D and in the assay with astro was “inactive” each time. The outcome with Hek293T, in the assay on JEG-3 and with SKOV3 was inactive. Further, the activity, negative = cell killing in [1] (setting [4]) was -10.6%; in assay [1] (setting [5]), -16.4%. In [1] (tumour line A), the Potency is 63.1 µM (active).

Turning to `COc1cccc2c1C(=O)c1c(O)c3c(c(O)c1C2=O)C[C@@](O)(C(=O)CO)CC3OC1CC(N2CCOC(OC)C2)C(O)C(C)O1` (stereo not given in full), the Potency with HeLa was 0.224 µM (active); in the assay on OV90, 0.447 µM (active); in the assay with Tov-21-G, 0.1 µM (active); with Tov112D, 0.1 µM (active).

Turning to `CCN(CCO)CCn1c(Cc2ccccc2)nc2c1c(=O)n(C)c(=O)n2C`, the Potency entry in the assay with HeLa, in the assay with PA-1, with Tov-21-G and with Tov112D was “inactive” in each case. Besides, the outcome with Hek293T and in the assay with JEG-3 was inactive. Also, the activity, negative = cell killing in [1] (setting [6]) is -6.5%; in [1] (setting [7]) it was -3.15%.

On to `COc1ccc2c(c1)C13CCCC[C@@H]1C(C2)N(C)CC3` (stereo not given in full), for which the activity, negative = cell killing in assay [1] (setting [6]) is -6.27%; in assay [1] (setting [7]) it was -5.01%. Besides, the Potency in assay [1] (tumour line A) was 35.5 µM (active). Moreover, the Potency result with astro is “inactive”.

Turning to `COc1cc(CC(C)N)cc(OC)c1OC` (stereo not given), the Potency is 1.58 µM (active) in the assay with HeLa, 2.51 µM (active) with PA-1 and 0.708 µM (active) in the assay with Tov-21-G. Further, the outcome with Hek293T and in the assay on JEG-3 was inactive. For the same molecule, the activity, negative = cell killing in assay [1] (setting [4]) is -12%; in assay [1] (setting [5]), -16.2%. Moreover, the Potency result in the assay with astro is “inactive”.

`CN=C1CN(O)C(c2ccccc2)=c2cc(Cl)ccc2=N1`: the activity, negative = cell killing is -15.1% and 1.01% in [1] (setting [6]); -14.7% and -15.6% in [1] (setting [7]). Besides, the Potency in assay [1] (tumour line A) was 11.2 µM (active).

Take `C[C@]12CCC(=O)C=C1CC[C@@H]1[C@@H]2CC[C@]2(C)C(=O)CC[C@@H]12`: the result in the assay with Hek293T, in the assay on JEG-3 and in the assay on SKOV3 was inactive. The Potency result in the assay with OV90, with Tov-21-G, with Tov112D and in the assay on astro was “inactive” each time. In addition, in assay [1] (setting [6]), the activity, negative = cell killing was -22.1%. Also, the Potency in assay [1] (tumour line A) was 10 µM (active).

Regarding `CN1C[C@H](C(=O)N[C@]2(C)O[C@@]3(O)[C@@H]4CCCN4C(=O)[C@H](Cc4ccccc4)N3C2=O)C=C2c3cccc4[nH]cc(c34)C[C@H]21`, in assay [1] (setting [6]), the activity, negative = cell killing is -13.4%. Besides, the Potency in assay [1] (tumour line A) is 14.1 µM (active). Besides, the Potency entry in the assay on astro was “inactive”.

Turning to `CC(C(=O)c1ccccc1)N(C)C` (stereo not given), the Potency result in the assay on HeLa, with OV90, in the assay on PA-1, in the assay on Tov-21-G and in the assay on Tov112D was “inactive” in each case. Moreover, the molecule was classed as inactive in the assay on JEG-3 and with SKOV3.

Consider `CN1C(=O)CC(=O)N(c2ccccc2)c2cc(Cl)ccc21`, for which the figures for the activity, negative = cell killing in assay [1] (setting [6]), in [1] (setting [7]) and in assay [1] (setting [8]) were -10.8%, -2.22% and -21.5%, respectively. Further, the Potency result in the assay with astro was “inactive”.

For `O=C1Nc2ccc(Cl)cc2C(c2ccccc2)=NC1O` (stereo not given), the activity, negative = cell killing was -7.13% in assay [1] (setting [6]), -25.5% in assay [1] (setting [7]), -11.1% in assay [1] (setting [2]) and -11.5% in [1] (setting [3]). Further, the Potency in [1] (tumour line A) is 39.8 µM (active). For the same molecule, in the assay with astro, the Potency entry was “inactive”.

For `C[C@]1(O)CC[C@H]2[C@@H]3CCC4=CC(=O)CC[C@]4(C)[C@@]3(F)[C@@H](O)C[C@@]21C`, the activity, negative = cell killing in assay [1] (setting [6]) is -7.52%; in assay [1] (setting [7]), -21.3%. In addition, in assay [1] (tumour line A), the Potency was 35.5 µM (active). Moreover, the Potency entry with astro is “inactive”.

`C[C@](O)(CS(=O)(=O)c1ccc(F)cc1)C(=O)Nc1ccc(C#N)c(C(F)(F)F)c1`: in [1] (setting [6]), the activity, negative = cell killing is -21.4%. The Potency in assay [1] (tumour line A) was 12.6 µM (active).

In the case of `CCCC(C)(COC(N)=O)COC(N)=O`, the activity, negative = cell killing in assay [1] (setting [6]) is 0.449%; in [1] (setting [7]), -14.8%; in assay [1] (setting [8]), -19.1%. For the same molecule, the Potency entry with astro was “inactive”.

For the molecule `COC(=O)C(c1ccccc1)C1CCCCN1` (stereo not given), the figures for the activity, negative = cell killing in assay [1] (setting [6]), in assay [1] (setting [7]) and in assay [1] (setting [8]) were -10.4%, 3.11% and -16.7%, respectively. In the assay on astro, the Potency result was “inactive”.

Turning to `CCN(CC)C(=O)[C@@H]1C=C2c3cccc4[nH]cc(c34)C[C@H]2N(C)C1`, the Potency entry with HeLa, in the assay on Tov-21-G, in the assay on Tov112D and in the assay with astro was “inactive” each time. Also, the outcome with Hek293T and with JEG-3 was inactive. The activity, negative = cell killing is -17.8% in assay [1] (setting [6]) and -16.6% in assay [1] (at 194 µM (top of the series), tumour line B).

These data come from PubChem BioAssay (NCATS).
